SMILES strings stand for the structures. Screen size: about 370,000 compounds; about 3,700 (1%) were called active.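 The calls were made as follows: active = activation above the mean over all tested compounds plus 3 SD (cut at about 0.9% in these data); inactive = the rest.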 Only a selection was taken, and actives are over-represented in it overall.

For this assay, the system named is Nuclear hormone receptor DAF-12 (Strongyloides stercoralis). Briefly: ssDAF-12 driven luciferase reporter activation – cell-based, luminescence, HEK293, GRIP1 co-expression, lit1-tk-luc, primary screen (AID 652126).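 Also: 0% = DMSO-only wells and 100% = 3 µM delta7-dafachronic acid wells.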 Particulars: HEK293 ssDAF-12/GRIP1 lit1-tk-luc reporter, at 6.8 µM, hits give high values, % of 3 µM dafachronic acid response. For orientation: In a reporter assay the amount or activity of a reporter protein is the signal.
On to `Cn1c(SCC(=O)c2cccs2)nnc1-c1ccco1`, for which the activation is -0.1% (inactive).
The value for `O=C(Cn1nc(C(F)(F)F)c2c1CCC2)NCc1ccc(F)cc1` was -0.8% (inactive).
In the case of `Cc1nn(-c2ccccc2)c2c1C(c1cccc([N+](=O)[O-])c1)N(c1ccccc1)C(=O)N2` (centres undefined), the activation is -2.08% (inactive).
`CCOC(=O)[C@@]12CN(C(=O)OC(C)(C)C)CC=C1N(Cc1ccc(OC)cc1)C(=O)[C@H]2CC(=O)NCc1ccc(OC)c(OC)c1`: the activation is -0.75% (inactive).
The result for `COc1ccc(C2CC(c3cccs3)=NN2c2nc(C)c(C(C)=O)s2)cc1OC` (centres undefined) reads -0.94% (inactive); that for `COc1cccc(NS(=O)(=O)c2ccc(-c3coc(C)n3)cc2)c1`, -0.73% (inactive).
Consider `Clc1ccc(-c2cc(-c3ccccn3)on2)c(Cl)c1`, for which the activation is 1.28% (active).
The value for `Cc1cc(S(=O)(=O)N2CCOCC2)ccc1OCC(=O)Nc1cccc(C(F)(F)F)c1` was -1.62% (inactive).
With `Oc1ccccc1-c1cc(-c2ccc(Cl)cc2)n[nH]1`, the activation was 3.08% (active).
The result for `CC(=O)Nc1ccc(S(=O)(=O)NC(C)C(=O)OCC(=O)NC2CCCC2)cc1` (centres undefined) reads -0.65% (inactive).
Turning to `O=C(CN1CCSCC1)N/N=C/c1ccc(F)cc1F`, the activation was -1.01% (inactive).
For the molecule `Cc1ccc(/C=C2\CCn3c2nc2cc(C(=O)O)ccc2c3=O)c(C)c1`, the activation was -1.16% (inactive).
For the molecule `COc1ccc(NC(=O)c2ccc(OC)cc2)cc1`, the activation was 0.92% (active).
The result for `COc1ccccc1Cc1c(-c2ccc(F)cc2)nc2ccc(C)cn12` reads 0.07% (inactive); that for `O=C(CSc1nc2ccccc2n1Cc1ccccc1Cl)N/N=C\c1c[nH]c2ccccc12`, -0.54% (inactive).
The result for `COc1ccc(Cn2cc(COC(=O)N(C)Cc3ccccc3)nn2)cc1` reads -1.12% (inactive).
The value for `Cc1cc(C)nc(NS(=O)(=O)c2ccc(N/C=C\C(=O)c3cccs3)cc2)n1` was 1.14% (active).
As for `CCC1C(=O)c2ccccc2N(C)C1=O` (centres undefined), the activation was -0.91% (inactive).
Regarding `O=C(CSc1nnc(COc2ccccc2)n1Cc1ccco1)c1ccc2ccccc2c1`, the activation is -1.35% (inactive).
For `O=C1C(=O)N(Cc2ccc(-c3ccsc3)cc2)c2ccc(OC(F)(F)F)cc21`, the activation was -0.76% (inactive).
The value for `COC(=O)C(C)Oc1ccc2c(-c3cccc([N+](=O)[O-])c3)cc(=O)oc2c1` (centres undefined) was -1.35% (inactive); that for `CC(C)N1CCCCC(NC(=O)c2ccc3ccccc3c2)C1=O` (centres undefined) was -0.75% (inactive).
The result for `CC(CCN1CCC(C(O)(c2ccccc2)c2ccccc2)CC1)Oc1ccc(C(F)(F)F)cc1` (centres undefined) reads -0.69% (inactive); that for `Cc1cc(C)n2ncc(C(=O)Nc3ccc4c(c3)OCCO4)c2n1`, -1.35% (inactive).
Consider `Cc1ccnc(-n2sc3ccccc3c2=O)n1`, for which the activation is 0.16% (inactive).
The result for `CN(CC#CCC(c1ccccc1)c1ccccc1)C(C)(C)C` reads 1.07% (active); that for `Cc1cc(C(=O)NN=C/C=C/c2ccco2)n[nH]1`, -0.85% (inactive); that for `O=S1(=O)c2c(NCc3ccco3)cccc2Oc2ccccc2CN1Cc1cn(Cc2cccc(C(F)(F)F)c2)nn1`, -1.24% (inactive).
The value for `Cc1ccc(CSc2nnc(SCC(=O)NN=Cc3cc(Br)ccc3F)s2)cc1` was -1.54% (inactive); that for `CCC(=O)Nc1ccc2c(c1)C(=O)N(C)[C@H]1CC[C@H](CC(=O)NCCOC)O[C@@H]1CO2` was -1.05% (inactive); that for `COc1ccccc1C(=O)COC(=O)CSCC(=O)Nc1cc(C)on1` was 1.36% (active).
The value for `O=C(C1CCN(C2CCN(Cc3ccc4cc(F)ccc4n3)CC2)CC1)N1CCCC1` was 0.06% (inactive); that for `Cc1ccc(-c2nc(C3CCCN(S(=O)(=O)c4ccc(Br)s4)C3)no2)cc1` (centres undefined) was -1.49% (inactive); that for `COc1cc(/C=C/C(=O)n2cnc3ccccc32)cc(OC)c1OC` was -2.15% (inactive).
In the case of `Cc1ccccc1OCc1nnc(SCC(=O)N2c3ccccc3Sc3ccc(Cl)cc32)o1`, the activation was -1.28% (inactive).
The result for `Nn1c(SCC(=O)N2c3ccccc3Sc3ccccc32)nnc1-c1n[nH]c2c1CCC2` reads -1.79% (inactive); that for `Clc1ccc(Nc2ccc3ccccc3n2)cc1`, 2.58% (active); that for `O=C(c1ccncc1)N1CC[C@H]2[C@H](CCCN2Cc2ccc(F)cc2)C1`, -0.89% (inactive).
The value for `O=S(=O)(Nc1ccc2nc(-c3ccco3)[nH]c2c1)c1ccccc1` was -0.88% (inactive).
The value for `CC(CCN1CCC(C(O)(c2ccccc2)c2ccccc2)CC1)Oc1ccc([N+](=O)[O-])cc1Cl` (centres undefined) was -0.24% (inactive).
For `C=CCn1c(SCC(=O)NCC2CCCO2)nc2sc(C)c(C)c2c1=O` (centres undefined), the activation is 2.74% (active).
The result for `C[C@@H]1CN([C@@H](C)CO)C(=O)c2cccc(NC(=O)Nc3cccc4ccccc34)c2O[C@H]1CN(C)S(=O)(=O)c1ccccc1F` reads -2.39% (inactive).
The value for `O=C(Nc1ccc2ccccc2c1)Nc1ccc2snnc2c1` was -0.89% (inactive); that for `COC[C@@H]1CCCN1c1ccc2c(c1)O[C@H](C)CCN(C1CC1)S2(=O)=O` was -1.91% (inactive).
As for `COc1ccc(CN(CCN2CCOCC2)C(=O)c2ccc(C)cc2)cc1OC`, the activation is -0.08% (inactive).
The value for `Cc1nc2ccc(C(=O)N3CCN(C(=O)C(C)(C)C)CC3)cc2n1C1CCCC1` was -1.22% (inactive); that for `Clc1ccc(-c2cc(C3CCNCC3)[nH]n2)c(Cl)c1` was -1.62% (inactive).
As to `C[C@H](C(=O)N(C)c1ccccc1)[C@@H](O)c1ccc2ccccc2c1`, the activation is -0.52% (inactive).
Take `Cc1ccc(-c2nnc(SCC(=O)N/N=C/c3cccs3)n2-c2ccc(C)cc2)cc1`: the activation is -0.75% (inactive).
The value for `O=C(NCCc1c[nH]c2ccccc12)OCc1cn(-c2c(F)cccc2F)nn1` was -1.14% (inactive); that for `COc1ccc(-n2c(COc3ccccc3)nnc2SCC(=O)Nc2ccc3c(c2)OCO3)cc1` was -1.47% (inactive); that for `Cc1ccc(-n2c(SCC(=O)Nc3cccc4ccccc34)nnc2-c2ccco2)cc1` was -0.86% (inactive).
The result for `Cn1c(-c2ccco2)nc2cc3ccccc3cc21` reads 1.86% (active).
The value for `CC(C)C(C#CC1CC1)N(Cc1ccc2c(c1)OCO2)C(N)=NC(=O)/C=C/c1cccc(C(F)(F)F)c1` (centres undefined) was -1.84% (inactive).
Regarding `COC(=O)C1CCN(C(=O)COC(=O)c2cc(S(=O)(=O)N3CCOCC3)ccc2C)CC1`, the activation is -1.23% (inactive).
`N#Cc1c(NC(=O)c2ccc(N3CCOCC3)c([N+](=O)[O-])c2)sc2c1CCCC2`: the activation was -1.7% (inactive).
The result for `CC(C)c1ccc(N(C(=O)c2ccco2)C(C(=O)NC2CCCC2)c2cccnc2)cc1` (centres undefined) reads -0.62% (inactive).
Consider `CC(c1c[nH]c2ccccc12)c1c(-c2ccccc2)n(C)c2ccccc12` (centres undefined), for which the activation is -0.45% (inactive).
The value for `Cc1ccc(/C=C/C(=O)O)cc1S(=O)(=O)N1CCC(Cc2ccccc2)CC1` was -1.4% (inactive).
`CCOC(=O)CSc1nc(C)cc2c1C(=O)OC2`: the activation is 1.04% (active).
As for `C=CCN(Cc1ccc2c(c1)OCO2)C(C#CC1CC1)C(C)(C)C` (centres undefined), the activation was -1.38% (inactive).
Take `CCc1ccc(-c2nnn(Cc3nc4ccccc4s3)n2)cc1`: the activation was -0.71% (inactive).
The result for `COc1cc(/C=N/Nc2nc3ccccc3s2)ccc1O` reads 2.25% (active); that for `COC(=O)[C@@]12CCCCC=C1N(CCc1ccc(Cl)cc1)C(=O)[C@H]2CC(=O)NCc1ccc(OC)c(OC)c1`, -1.91% (inactive); that for `CCOC(=O)[C@]12CCCC3=C1N(CCC3)C(=O)[C@@H](CC(=O)N1CCSCC1)C2`, 0.21% (inactive).
The result for `Cc1nc(CNc2ncnc3ccc(-c4ccc5c(c4)OCO5)cc23)cs1` reads -1.38% (inactive); that for `Cc1ccc(C2=Nc3c(ccc4ccccc34)C(c3ccncc3)=NN2)cc1`, 1.33% (active); that for `CCCCn1c(SCC(=O)NCC2CCCO2)nc2ccc(N3CCOCC3)cc2c1=O` (centres undefined), -1.75% (inactive).
Take `COC(=O)[C@]12C[C@H](CC(=O)NCc3ccccc3)C(=O)N(CCC3=CCCCC3)C1=C[C@H](C(C)C)O[C@@H]2C1CC1`: the activation was -1.77% (inactive).
